As a reminder, the AC50 is the midpoint of the concentration-response curve, whichever way the signal moves.

This is an account of results in PubChem BioAssay (EPA / NIEHS).

Read-out in assay [1]: Vascular endothelial growth factor receptor 2 (Homo sapiens) (UniProt P35968)
Kind of assay: BSK_4H_VEGFRII: BioMAP Diversity Plus: 4H Assay for Vascular endothelial growth factor receptor 2 (VEGFR2) Biomarker Activity (AID 2283031). Conditions: primary human endothelial cells (HUVEC); actives raise or lower the signal. The procedure, abridged:
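HUVEC (human primary), 4H system; 24 h post-dose; VEGFRII by ELISA; bidirectional curve fit vs DMSO baseline; gain or loss of signal scored.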

Read-out in assay [2]: Human Leukocyte Antigen - DR isotype (HLADR), HLA-DRA (gene 3122)
The assay is described as follows: BSK_BE3C_HLADR: BioMAP Diversity Plus: BE3C Assay for Human Leukocyte Antigen - DR isotype (HLADR) Biomarker Activity (AID 2283032). To be noted: primary human bronchial epithelial cells; actives raise or lower the signal. The procedure, abridged: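 Signal came from an ELISA for HLA-DR in human bronchial epithelial primary cells harvested 24 h after treatment; gain- and loss-of-signal fitting used DMSO controls as reference.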

Read-out in assay [3]: Vascular cell adhesion molecule 1 (VCAM1), VCAM1 (gene 7412)
The assay is described as follows: BSK_4H_VCAM1: BioMAP Diversity Plus: 4H Assay for Vascular cell adhesion molecule 1 (VCAM1) Biomarker Activity (AID 2283033).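 As to outcome: cell-surface VCAM-1 protein measured by ELISA.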 To be noted: primary human endothelial cells (HUVEC); actives raise or lower the signal. The procedure, abridged:
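Endpoint derived from bidirectional fitting against DMSO controls of VCAM-1 ELISA signal in umbilical vein endothelial cells sampled at 24 h following treatment.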

Read-out in assay [4]: Interferon-gamma inducible Protein 10 (IP10), CXCL10 (gene 3627)
Kind of assay: BSK_BE3C_IP10: BioMAP Diversity Plus: BE3C Assay for Interferon-gamma inducible Protein 10 (IP10) Biomarker Activity (AID 2283034). To be noted: primary human bronchial epithelial cells; actives raise or lower the signal. Summed up:
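Using primary human bronchial epithelial cultures, the assay captures IP-10 by ELISA one day (24 h) after exposure. Parallel SRB staining of total protein flags overt cytotoxicity. Fits run bidirectionally relative to DMSO.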

Read-out in assay [5]: Monokine induced gamma interferon (MIG), CXCL9 (gene 4283)
The assay is described as follows: BSK_BE3C_MIG: BioMAP Diversity Plus: BE3C Assay for Monokine induced gamma interferon (MIG) Biomarker Activity (AID 2283035). To be noted: primary human bronchial epithelial cells; actives raise or lower the signal. Summed up:
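MIG level was determined by ELISA after 24 h chemical treatment of primary human bronchial epithelial cells. Values were fitted bidirectionally with DMSO as the negative control and activity baseline.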

Read-out in assay [6]: Transforming growth factor beta 1 (TGFb1), TGFB1 (gene 7040)
Kind of assay: BSK_BE3C_TGFb1: BioMAP Diversity Plus: BE3C Assay for Transforming growth factor beta 1 (TGFb1) Biomarker Activity (AID 2283036;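 also: TGF-b1 protein level measured by ELISA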). Conditions: primary human bronchial epithelial cells; actives raise or lower the signal. Summed up:
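In this human primary bronchial epithelial system, an ELISA quantified TGF-b1 one day after dosing. Endpoint changes in either direction were fitted relative to DMSO.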

Read-out in assay [7]: Plasminogen activator inhibitor-1 (PAI1), SERPINE1 (gene 5054)
The assay is described as follows: BSK_BE3C_PAI1: BioMAP Diversity Plus: BE3C Assay for Plasminogen activator inhibitor-1 (PAI1) Biomarker Activity (AID 2283037). Conditions: primary human bronchial epithelial cells; actives raise or lower the signal. The procedure, abridged:
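PAI-1 biomarker levels in treated human bronchial epithelial cells are determined by ELISA at 24 h. Both increases and decreases relative to DMSO are fitted.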

Read-out in assay [8]: urokinase plasminogen activator (uPA), PLAU (gene 5328)
The assay is described as follows: BSK_BE3C_uPA: BioMAP Diversity Plus: BE3C Assay for urokinase plasminogen activator (uPA) Biomarker Activity (AID 2283038).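 Also: uPA protein level quantified by ELISA in cell cultures; uPA read one day after compound addition.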 To be noted: primary human bronchial epithelial cells; actives raise or lower the signal. The procedure, abridged: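 ELISA read-out of uPA in human lung primary bronchial epithelial cultures, 24 h post-dosing. Gain or loss of signal fitted bidirectionally relative to DMSO baseline; cytotoxicity checked in parallel cultures via SRB total protein stain.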

Read-out in assay [9]: Urokinase-type plasminogen activator receptor (uPAR), PLAUR (gene 5329)
Kind of assay: BSK_BE3C_uPAR: BioMAP Diversity Plus: BE3C Assay for Urokinase-type plasminogen activator receptor (uPAR) Biomarker Activity (AID 2283039).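 Also: uPAR protein level measured by ELISA on the cells; cells exposed to compound for one day before measurement.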 Conditions: primary human bronchial epithelial cells; actives raise or lower the signal. Summed up:
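A uPAR ELISA serves as the readout, taken 24 h after treating primary human bronchial epithelial cells. Responses in either direction are fitted against DMSO, which defines baseline activity.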

Read-out in assay [10]: Interleukin-6 (IL6), IL6 (gene 3569)
The assay is described as follows: BSK_CASM3C_IL6: BioMAP Diversity Plus: CASM3C Assay for Interleukin-6 (IL6) Biomarker Activity for (AID 2283040). Conditions: primary human coronary artery smooth muscle cells; actives raise or lower the signal.

Read-out in assay [11]: Tissue plasminogen activator (tPA), PLAT (gene 5327)
The assay is described as follows: BSK_BE3C_tPA: BioMAP Diversity Plus: BE3C Assay for Tissue plasminogen activator (tPA) Biomarker Activity (AID 2283041).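 As to outcome: tPA level quantified by ELISA one day after compound addition.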 Conditions: primary human bronchial epithelial cells; actives raise or lower the signal. The procedure, abridged:
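Bidirectional curve fitting relative to DMSO defined activity, with tPA detected by ELISA in chemically treated human bronchial epithelial primary cells at 24 hours.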

Read-out in assay [12]: Interleukin-8 (IL8), CXCL8 (gene 3576)
Kind of assay: BSK_CASM3C_IL8: BioMAP Diversity Plus: CASM3C Assay for Interleukin-8 (IL8) Biomarker Activity (AID 2283042).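 Also: IL-8 protein level quantified by ELISA.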 Conditions: primary human coronary artery smooth muscle cells; actives raise or lower the signal.

Read-out in assay [13]: Human Leukocyte Antigen - DR isotype (HLADR), HLA-DRA (gene 3122)
The assay is described as follows: BSK_CASM3C_HLADR: BioMAP Diversity Plus: CASM3C Assay for Human Leukocyte Antigen - DR isotype (HLADR) Biomarker Activity (AID 2283043).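 Also: cell-surface HLA-DR protein level quantified by ELISA.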 To be noted: primary human coronary artery smooth muscle cells; actives raise or lower the signal.

Read-out in assay [14]: Macrophage colony-stimulating factor (MCSF), CSF1 (gene 1435)
Kind of assay: BSK_CASM3C_MCSF: BioMAP Diversity Plus: CASM3C Assay for Macrophage colony-stimulating factor (MCSF) Biomarker Activity (AID 2283044).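 Also: M-CSF protein amount quantified by ELISA after 24 h exposure.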 To be noted: primary human coronary artery smooth muscle cells; actives raise or lower the signal.

Read-out in assay [15]: Low-density lipoprotein receptor (LDLR), LDLR (gene 3949)
Kind of assay: BSK_CASM3C_LDLR: BioMAP Diversity Plus: CASM3C Assay for Low-density lipoprotein receptor (LDLR) Biomarker Activity (AID 2283045).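 Also: LDLR protein level on the cell surface quantified by ELISA.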 To be noted: primary human coronary artery smooth muscle cells; actives raise or lower the signal.

Read-out in assay [16]: Monocyte Chemoattractant Protein-1 (MCP1), CCL2 (gene 6347)
The assay is described as follows: BSK_CASM3C_MCP1: BioMAP Diversity Plus: CASM3C Assay for Monocyte Chemoattractant Protein-1 (MCP1) Biomarker Activity (AID 2283046).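 Also: MCP-1 level quantified by ELISA 24 h after dosing.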 To be noted: primary human coronary artery smooth muscle cells; actives raise or lower the signal.

Assay [17] can be described thus: BSK_CASM3C_Proliferation: Cell Proliferation Assessment in the BioMAP Diversity Plus: CASM3C Assay (AID 2283047).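 Also: sulforhodamine B total protein stain as relative cell number at 560 nm; sub-confluent cells exposed 48 h before staining; fitted both ways against DMSO so gain or loss of cell number.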 To be noted: primary human coronary artery smooth muscle cells.
Read-out in assay [18]: Monokine induced gamma interferon (MIG), CXCL9 (gene 4283)
The assay is described as follows: BSK_CASM3C_MIG: BioMAP Diversity Plus: CASM3C Assay for Monokine induced gamma interferon (MIG) Biomarker Activity (AID 2283048).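 Also: MIG protein level measured by ELISA.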 Conditions: primary human coronary artery smooth muscle cells; actives raise or lower the signal.

Read-out in assay [19]: serum amyloid A (SAA), SAA1 (gene 6288)
Kind of assay: BSK_CASM3C_SAA: BioMAP Diversity Plus: CASM3C Assay for serum amyloid A (SAA) Biomarker Activity (AID 2283049).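 Also: SAA protein level quantified by ELISA.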 Conditions: primary human coronary artery smooth muscle cells; actives raise or lower the signal.

Assay [20] can be described thus: BSK_CASM3C_SRB: Viability Assessment in the BioMAP Diversity Plus: CASM3C Assay (AID 2283050).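 Also: cells exposed to compound for 24 h.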 To be noted: primary human coronary artery smooth muscle cells.

Molecules are shown by their SMILES. The source made the active and inactive calls. The calls were made as follows: active = hit-call score of the fitted dose curve at least 0.9, where 1 is the maximum; inactive = score below 0.9.

With `CCOP(=S)(Oc1ccc([N+](=O)[O-])cc1)c1ccccc1` (centres undefined), the outcome in [1], in [2], in assay [4], in assay [5], in assay [6] and in assay [7] was inactive. In addition, the outcome in assay [8], in [9], in [10], in assay [12], in [14] and in [16] was inactive. In addition, the result in assay [18] and in [19] was inactive. Also, the half-maximal activity concentration (AC50) in [3] is 8.86 µM (active); in [11] it was 2.17 µM (active); in assay [13], 14.2 µM (active); in assay [15], 20 µM (active); in assay [17] it was 20 µM (active).

For `COP(=O)(O)OC`, the result in assay [1], in assay [2], in assay [3], in [4], in assay [5] and in assay [6] was inactive. Moreover, the outcome in [7], in assay [8], in assay [9], in assay [10], in assay [11] and in [12] was inactive. The outcome in assay [13], in assay [14], in [15], in [16], in assay [17] and in assay [18] was inactive. Also, the outcome in [19] and in assay [20] was inactive.

With `CC(Cl)(Cl)C(=O)O`, the outcome in [1], in assay [2], in assay [3], in assay [4], in assay [5] and in assay [6] was inactive. Further, the result in assay [7], in assay [8], in assay [9], in assay [10], in assay [11] and in assay [12] was inactive. The outcome in assay [13], in assay [14], in assay [15], in assay [16], in assay [17] and in assay [18] was inactive. In addition, the result in assay [19] and in assay [20] was inactive.

Regarding `CCOP(=S)(OCC)SCSc1ccc(Cl)cc1`, the outcome in [1], in assay [2], in assay [4], in assay [5], in assay [6] and in assay [7] was inactive. The result in assay [8], in [9], in assay [10], in assay [11], in assay [12] and in [13] was inactive. Besides, the result in assay [14], in assay [15], in assay [17], in assay [18], in [19] and in assay [20] was inactive. The AC50 in assay [3] was 6.58 µM (active); in assay [16] it was 0.272 µM (active).

As to `O=C(O)C1C(C(=O)O)C2(Cl)C(Cl)=C(Cl)C1(Cl)C2(Cl)Cl` (centres undefined), the result in assay [1], in assay [2], in assay [3], in [4], in [5] and in assay [6] was inactive. Also, the result in assay [7], in assay [8], in [9], in [10], in assay [11] and in [12] was inactive. For the same molecule, the outcome in [13], in assay [14], in assay [15], in [16], in assay [17] and in assay [18] was inactive. The result in assay [19] and in assay [20] was inactive.

Take `CCNc1nc(Cl)nc(NC(C)(C)C)n1`: the outcome in [1], in [2], in [3], in assay [4], in [5] and in [6] was inactive. Also, the outcome in assay [7], in assay [8], in assay [9], in [10], in assay [11] and in assay [12] was inactive. Moreover, the outcome in [13], in assay [14], in [15], in assay [16], in assay [18] and in assay [19] was inactive. Besides, the outcome in assay [20] was inactive. For the same molecule, the AC50 in assay [17] is 4.52 µM (active).
